From PubChem BioAssay AID1159580 (chemical genetic matrix, 2015)
Values joined by “and” are separate entries in the source; they are usually repeats but may differ in a detail not shown here. Equal entries are not always repeated. The campaign covered roughly 5,500 compounds. About 2,000 (36%) were called active. About 18% were inconclusive and are not listed. No stated cut-off is given here; in the data, active means normalized growth mostly below about 0.91 (no sharp cut-off); inconclusive means no clear call, values can overlap the other calls; inactive means mostly above about 0.92. The list shows a part of the results.

Experiment: chemical genetic growth profiling, strain panel (AID 1159580);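 further: tested at 20 µM; growth read once vehicle control cultures reached saturation at 30 °C; 1 = growth at the plate median or of vehicle wells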
Conditions: S. cerevisiae deletion strains, growth OD

Measured: normalized growth

CCN(CC)CCOC(=O)c1ccc(N)cc1
inactive: locus YAL013W, strain DEP1, stronger effect = lower value 0.955 | locus YAL021C, strain ccr4, stronger effect = lower value 0.964 | locus YAL026C, strain drs2, stronger effect = lower value 0.989 | locus YAL030W, strain snc1, stronger effect = lower value 0.986 | locus YAL040C, strain CLN3, stronger effect = lower value 1.04 | locus YBL061C, strain skt5, stronger effect = lower value 0.999 | locus YBR009C, strain hhf1, stronger effect = lower value 0.95 | locus YBR021W, strain FUR4, stronger effect = lower value 1.01 | locus YBR023C, strain chs3, stronger effect = lower value 0.976 | locus YBR171W, strain sec66, stronger effect = lower value 0.988 | locus YBR229C, strain ROT2, stronger effect = lower value 1.01 | locus YBR231C, strain swc5, stronger effect = lower value 1.01 | locus YBR279W, strain paf1, stronger effect = lower value 0.979 | locus YCL011C, strain gbp2, stronger effect = lower value 0.955 | locus YCL016C, strain dcc1, stronger effect = lower value 0.963 | locus YCL029C, strain bik1, stronger effect = lower value 0.989 | locus YCL061C, strain MRC1 (second series), stronger effect = lower value 0.977 | locus YCL061C, strain MRC1, stronger effect = lower value 0.975 | locus YCL069W, strain vba3, stronger effect = lower value 0.972 | locus YCR088W, strain abp1, stronger effect = lower value 0.978 | locus YDL005C, strain med2, stronger effect = lower value 0.99 | locus YDL035C, strain GPR1, stronger effect = lower value 1.01 | locus YDL040C, strain nat1, stronger effect = lower value 1 | locus YDL074C, strain BRE1, stronger effect = lower value 1.03 | locus YDL101C, strain DUN1, stronger effect = lower value 1.01 | locus YDL134C, strain PPH21, stronger effect = lower value 1.01 | locus YDL185W, strain tfp1, stronger effect = lower value 0.995 | locus YDL192W, strain arf1, stronger effect = lower value 0.986 | locus YDR001C, strain nth1, stronger effect = lower value 0.973 | locus YDR069C, strain doa4, stronger effect = lower value 0.998 | locus YDR101C, strain arx1, stronger effect = lower value 1 | locus YDR137W, strain rgp1, stronger effect = lower value 0.98 | locus YDR150W, strain NUM1, stronger effect = lower value 0.999 | locus YDR159W, strain sac3, stronger effect = lower value 0.928 | locus YDR162C, strain NBP2, stronger effect = lower value 1.01 | locus YDR195W, strain ref2 0.999 | locus YDR297W, strain sur2, stronger effect = lower value 0.986 | locus YDR318W, strain mcm21, stronger effect = lower value 0.977 | locus YDR334W, strain swr1, stronger effect = lower value 0.982 | locus YDR335W, strain msn5, stronger effect = lower value 0.981 | locus YDR363W, strain ESC2, stronger effect = lower value 1.01 | locus YDR388W, stronger effect = lower value 0.997 | locus YDR392W, strain spt3, stronger effect = lower value 0.928 | locus YDR502C, strain sam2, stronger effect = lower value 0.997 | locus YEL003W, strain gim4, stronger effect = lower value 0.98 | locus YEL037C, strain rad23, stronger effect = lower value 0.989 | locus YEL061C, strain CIN8 (second series), stronger effect = lower value 0.978 | locus YEL061C, strain CIN8, stronger effect = lower value 1.01 | locus YER002W, strain NOP16, stronger effect = lower value 0.984 | locus YER015W, strain faa2, stronger effect = lower value 1 | locus YER016W, strain bim1, stronger effect = lower value 0.979 | locus YER110C, stronger effect = lower value 0.999 | locus YER111C, strain swi4, stronger effect = lower value 0.977 | locus YER155C, strain BEM2 (second series), stronger effect = lower value 1.06 | locus YER155C, strain BEM2, stronger effect = lower value 1 | locus YER167W, strain BCK2, stronger effect = lower value 1 | locus YFR010W, strain ubp6, stronger effect = lower value 0.988 | locus YGL078C, strain dbp3, stronger effect = lower value 0.997 | locus YGL086W, strain mad1, stronger effect = lower value 0.994 | locus YGL167C, strain pmr1, stronger effect = lower value 0.997 | locus YGL173C, strain kem1, stronger effect = lower value 0.994 | locus YGL227W, strain vid30, stronger effect = lower value 0.984 | locus YGL240W, strain doc1, stronger effect = lower value 1.01 | locus YGL248W, strain PDE1, stronger effect = lower value 1.01 | locus YGL253W, strain hxk2, stronger effect = lower value 0.963 | locus YGR078C, strain PAC10, stronger effect = lower value 1.01 and 0.99 | locus YGR135W, strain pre9, stronger effect = lower value 0.997 | locus YGR229C, strain SMI1, stronger effect = lower value 0.964 | locus YGR252W, strain gcn5, stronger effect = lower value 0.998 | locus YHR013C, strain ard1, stronger effect = lower value 0.969 | locus YHR027C, strain rpn1, stronger effect = lower value 0.97 | locus YHR030C, strain SLT2, stronger effect = lower value 1 and 1.05 | locus YHR079C, strain IRE1 (second series), stronger effect = lower value 0.981 | locus YHR079C, strain IRE1, stronger effect = lower value 1.04 | locus YHR094C, strain hxt1, stronger effect = lower value 0.983 | locus YHR129C, strain ARP1, stronger effect = lower value 1.01 | locus YHR142W, strain chs7, stronger effect = lower value 0.972 | locus YHR200W, strain rpn10, stronger effect = lower value 0.997 | locus YIL066C, strain RNR3, stronger effect = lower value 1.01 | locus YIL073C, strain SPO22, stronger effect = lower value 0.969 | locus YIL125W, strain kgd1, stronger effect = lower value 0.995 | locus YIR030C, strain dcg1, stronger effect = lower value 0.993 | locus YJL092W, strain hpr5, stronger effect = lower value 0.992 | locus YJL095W, strain BCK1 (second series), stronger effect = lower value 0.993 | locus YJL095W, strain BCK1, stronger effect = lower value 1.03 | locus YJL115W, strain asf1, stronger effect = lower value 0.98 | locus YJL129C, strain trk1, stronger effect = lower value 0.989 | locus YJL134W, strain LCB3, stronger effect = lower value 0.999 | locus YJL154C, strain vps35, stronger effect = lower value 0.987 | locus YJL164C, strain tpk1, stronger effect = lower value 0.961 | locus YJL166W, strain qcr8, stronger effect = lower value 1.02 | locus YJL168C, strain set2, stronger effect = lower value 0.993 | locus YJL187C, strain SWE1 (second series), stronger effect = lower value 1.01 | locus YJR043C, strain POL32, stronger effect = lower value 1.01 | locus YJR066W, strain TOR1, stronger effect = lower value 0.999
